Shown are actives, neighbours in structure and some others; about 12% of the full set was active somewhere.
G9a block: inhibitors of human histone lysine methyltransferase G9a; Q96KQ7; G9a H3K9 monomethylation, AlphaScreen, 2 h; Potency, µM (titrated, usually from 102 µM), for the others: top-dose activity, negative = inhibition, usual class: inhibitors; actives 8.8% (n = 350,000); AID 504332; note: % is set by controls: 0 for no effect and ±100 for the full control effect; nearly all actives have a fitted effect of over 75% in size
Target sequence (Q96KQ7 913-1193 limits assumed): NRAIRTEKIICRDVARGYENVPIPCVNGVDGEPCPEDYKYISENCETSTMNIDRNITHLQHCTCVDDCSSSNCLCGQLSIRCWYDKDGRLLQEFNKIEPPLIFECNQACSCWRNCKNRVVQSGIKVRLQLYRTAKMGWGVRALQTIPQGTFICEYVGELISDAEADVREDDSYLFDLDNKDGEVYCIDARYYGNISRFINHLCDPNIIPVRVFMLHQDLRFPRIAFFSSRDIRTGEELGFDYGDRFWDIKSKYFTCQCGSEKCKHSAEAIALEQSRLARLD
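Signal arises when biotinylated H3K9 peptide, once monomethylated, bridges streptavidin donor and antibody-captured acceptor beads. Enzyme at 20 nM was preincubated 15 min with test compounds; peptide 500 nM and SAM 20 uM then reacted for 2 h.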
HP1b binding inh: inhibitors of HP1-beta chromodomain binding to methylated histone tails. P83916. AlphaScreen HP1-beta / biotin-H3K9me3 peptide binding. Potency, µM (titrated, usually from 114 µM), without a hit: at the top dose activity change, negative = inhibition, most hits filed as inhibitors. actives 0.56% (n = 390,000). AID 540317; note: nearly all actives have a fitted effect of over 70% in size
Target sequence (P83916 whole entry, looked up): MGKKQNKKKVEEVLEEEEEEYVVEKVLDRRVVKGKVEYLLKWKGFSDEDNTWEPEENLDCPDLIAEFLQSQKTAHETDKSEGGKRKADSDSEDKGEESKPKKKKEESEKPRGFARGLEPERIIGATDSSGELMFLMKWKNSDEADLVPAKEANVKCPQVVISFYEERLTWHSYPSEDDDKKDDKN
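AlphaScreen: HP1-beta (50 nM) preformed 30 min with biotin-H3(1-18)K9me3 peptide (50 nM) in PBS pH 7.4, 0.01% Tween-20. Compound added for 30 min at RT, then streptavidin donor/nickel chelate acceptor beads (10 ug/mL) for 30 min.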
JMJD2A Tudor inh: JMJD2A Tudor domain (human) inhibition; O75164; AlphaScreen JMJD2A-Tudor / H3K4me3 peptide binding; Potency, µM (top dose mostly 114 µM), for inactives: at the highest dose activity change, negative = inhibition, hits mostly inhibitors; actives 4.4% (n = 390,000); note: % is set by controls: 0 for no effect and ±100 for the full control effect; nearly all actives have a fitted effect of over 50% in size
L3MBTL1 block: blocks human L3MBTL1; AlphaScreen L3MBTL1–H3K9me1 peptide binding; AID 485360; actives 0.66% (n = 230,000); Potency, µM (series often up to 57.1 µM), for inactives: top-dose activity, negative = inhibition, usual class: inhibitors; note: % is set by controls: 0 for no effect and ±100 for the full control effect; nearly all actives have a fitted effect of over 60% in size
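L3MBTL1 50 nM + b-AHA-H3(1-15)K9me1 75 nM, 30 min RT; compound added, 30 min RT; streptavidin donor/Ni-chelate acceptor beads 10 ug/mL each final, 30 min RT dark; AlphaScreen read.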
BAZ2B inh: inhibitors of human BAZ2B bromodomain; AID 504333; Q9UIF8; Potency, µM (doses to about 114 µM), for inactives: top-dose activity change, negative = inhibition, actives largely listed as inhibitors; actives 4.4% (n = 360,000); AlphaScreen BAZ2B-H3K14Ac peptide displacement; note: % is set by controls: 0 for no effect and ±100 for the full control effect; nearly all actives have a fitted effect of over 60% in size
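In this displacement format the biotinylated H3(5-23) peptide acetylated at Lys14 serves as ligand at 50 nM, with BAZ2B at 50 nM in PBS pH 7.4 containing 0.01% Tween-20. Donor and acceptor beads are 10 ug/mL final.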
Sfp PPTase inh: blocks B. subtilis Sfp PPTase activity. Biochemical Sfp PPTase activity, qHTS. Potency, µM, for the others: largest response in the series, negative = inhibition, actives largely listed as inhibitors. actives 3.5% (n = 310,000);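 note: the enzyme is Sfp with the accession as filed and its product quenches rhodamine fluorescence; 0% = enzyme reaction without inhibitor and -100% = no enzyme wells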
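Reaction rates are the 30-min fluorescence difference (ex 525, em 598 nm) in wells containing 15 nM Sfp, 5 uM rhodamine-CoA and 12.5 uM BHQ-2-YbbR at pH 7.6 with 10 mM MgCl2.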
* marks the source's active call; other numbers are inactive results; [ ] = remark or other dose. Calls come from the whole dose curve; as a rule, active = well fitted curve in the direction sought with a large enough effect; inconclusive = small, poorly fitted or top-dose-only effect, or another doubt; inactive = no such curve, though single readings can be large; an effect the other way counts as inactive or inconclusive. Potency is the fitted concentration of half-maximal effect.

Screening Cc1ccc(C(=O)C2CCN(CC(=O)N3CCN(c4ccc(F)cc4)CC3)CC2)cc1 returned G9a block 6%[59 µM], HP1b binding inh 4%, JMJD2A Tudor inh -33%, BAZ2B inh inconclusive and Sfp PPTase inh 19%.
Screening COCCn1c(=O)c(-c2cccc(C#N)c2)nc2cnc(N3CCN(C)CC3)nc21 returned G9a block -17%[0.501 µM] and Sfp PPTase inh 11%.
`N/C(=N\C(=S)Nc1ccccc1)c1ccccc1` gave G9a block 15%[2.33 µM], HP1b binding inh 25%, JMJD2A Tudor inh -35%, BAZ2B inh -31% and Sfp PPTase inh 1%.
Screening CC1CCc2c(sc3nnn(Cc4ccccc4Cl)c(=O)c23)C1 (stereo unspecified) returned G9a block 69%[59 µM], HP1b binding inh 68%, JMJD2A Tudor inh 43% and BAZ2B inh 48%.
`O=C(O)/C=C\c1ccc(Cn2ccnc2)cc1` gave G9a block 12%[21.5 µM] and Sfp PPTase inh 17%.
For CCc1cc(C(=O)NNC(=S)Nc2cccc(C)c2)cs1 the results were G9a block 10µM*, HP1b binding inh 5%, JMJD2A Tudor inh -16%, L3MBTL1 block 66%, BAZ2B inh -2% and Sfp PPTase inh 9%.
Screening COc1ccc(/C=C2/SC(=S)N(CCC(=O)O)C2=O)cc1 returned G9a block -12%, HP1b binding inh 2%, JMJD2A Tudor inh -18%, L3MBTL1 block -5%, BAZ2B inh -6% and Sfp PPTase inh 8%.
For O=C(NCc1ccco1)/C(=C/c1cccc(C(F)(F)F)c1)c1nc2ccccc2[nH]1 the results were G9a block 19%[59 µM], HP1b binding inh 13%, JMJD2A Tudor inh -25%, L3MBTL1 block -2%, BAZ2B inh -29% and Sfp PPTase inh 19%.
For NCCCN(Cc1ccc(Cl)c(Cl)c1)c1ccc(Br)cn1 the results were HP1b binding inh 0% and JMJD2A Tudor inh -23%.
For Cc1ccc(NC(=S)N/N=C/c2ccc(Cl)c([N+](=O)[O-])c2)cc1 the results were G9a block 27%[59 µM], HP1b binding inh 28%, JMJD2A Tudor inh -17%, BAZ2B inh 7% and Sfp PPTase inh 20%.
CC(C)OC(=S)N/C(=N\S(=O)(=O)c1ccccc1)c1ccccc1 was read as G9a block 11µM*, HP1b binding inh -5%, JMJD2A Tudor inh -34%, L3MBTL1 block -2%, BAZ2B inh 0% and Sfp PPTase inh 14µM*.
For COc1cc(C2CC(=O)N(c3ccccc3)C3=C2C(=O)OC3)cc(OC)c1OC (stereo unspecified) the results were G9a block -13%[59 µM], HP1b binding inh 5%, JMJD2A Tudor inh -4% and BAZ2B inh -10%.
For COc1ccc(NC(=O)c2cc(-c3ccccc3Cl)no2)cc1 the results were G9a block 6%, HP1b binding inh 26%, JMJD2A Tudor inh -2%, L3MBTL1 block -1%, BAZ2B inh -2% and Sfp PPTase inh 10%.
CCCC[n+]1ccn(-c2nc3ccccc3nc2[N-]S(=O)(=O)c2ccc(Cl)cc2)c1 was read as HP1b binding inh 16%, JMJD2A Tudor inh inconclusive, BAZ2B inh inconclusive and Sfp PPTase inh -8%.
CCc1ccc(OCC(=O)Nc2ccc(N3CCN(S(C)(=O)=O)CC3)cc2)cc1 was read as G9a block 79µM*, HP1b binding inh 34%, JMJD2A Tudor inh 1%, L3MBTL1 block 5%, BAZ2B inh 13% and Sfp PPTase inh 5%.
`Cc1cc(C)n2nc(C(=O)OCC(=O)N(CC(C)C)C3CCS(=O)(=O)C3)nc2n1` (stereo unspecified) gave HP1b binding inh 28%, JMJD2A Tudor inh -6% and L3MBTL1 block 2%.
COc1cc(CN2CCN(S(=O)(=O)c3ccccc3)CC2)cc(OC)c1O was read as G9a block 10µM*, HP1b binding inh 32%, JMJD2A Tudor inh 8% and BAZ2B inh -1%.
Screening O=C(NCCC1=CCCCC1)c1cc(-c2ccccn2)nc2ccccc12 returned G9a block 1%, HP1b binding inh 36%, JMJD2A Tudor inh -8%, L3MBTL1 block -14%, BAZ2B inh -14% and Sfp PPTase inh 16%.
CCOc1cc(C2C(C(=O)c3ccco3)=C(O)C(=O)N2CC2CCCO2)ccc1O (stereo unspecified) was read as G9a block 45µM*, HP1b binding inh 0%, JMJD2A Tudor inh -16%, BAZ2B inh -20% and Sfp PPTase inh 4%.
`O=C(CCN1CCCCCC1)Nc1ccc2c(c1)OCCO2` gave G9a block inconclusive, HP1b binding inh inconclusive, JMJD2A Tudor inh 5µM*, BAZ2B inh 56µM* and Sfp PPTase inh -23%.
N#Cc1c(-c2ccccc2)nc(SCC(=O)Nc2nnc(C(F)(F)F)s2)[nH]c1=O was read as G9a block 50µM*, HP1b binding inh 16%, JMJD2A Tudor inh -29%, L3MBTL1 block 19%, BAZ2B inh -21% and Sfp PPTase inh 33%.
Screening COc1ccc(OC)c(C(c2nnnn2C2CCCC2)N2CCN(c3ccccc3F)CC2)c1 (stereo unspecified) returned G9a block -5%[59 µM], HP1b binding inh -2%, JMJD2A Tudor inh -34%, L3MBTL1 block -7%, BAZ2B inh 50µM* and Sfp PPTase inh 8%.
O=C(C[n+]1cc(Br)cc2ccccc21)c1ccc(Cl)cc1 was read as G9a block 50µM*, HP1b binding inh -20%, JMJD2A Tudor inh inconclusive, BAZ2B inh -29% and Sfp PPTase inh -7%.
For COc1ccc(-n2c(COc3ccc4c(c3)OCO4)nnc2SCC(=O)O)cc1 the results were G9a block 50µM*, HP1b binding inh 21%, JMJD2A Tudor inh -21%, L3MBTL1 block -11%, BAZ2B inh -27% and Sfp PPTase inh 13%.
For O=C(NCCCn1ccnc1)/C(=C/c1ccccc1)NC(=O)c1ccccc1 the results were G9a block -14%[12.7 µM], HP1b binding inh 6%, JMJD2A Tudor inh 45µM*, L3MBTL1 block 0%, BAZ2B inh inconclusive and Sfp PPTase inh 1%.
Screening COc1ccc(N2C(=O)CSC2c2cccc(F)c2)cc1 (stereo unspecified) returned G9a block 16%, HP1b binding inh 31%, JMJD2A Tudor inh -6%, BAZ2B inh 3% and Sfp PPTase inh -4%.
N#Cc1cnc(NN)nc1 was read as G9a block 50µM*, HP1b binding inh inconclusive, JMJD2A Tudor inh 0.79µM*, L3MBTL1 block inconclusive, BAZ2B inh 22µM* and Sfp PPTase inh 6.3µM*.
Cc1cccc(-n2c(Cc3ccccc3)nnc2SCc2nc(-c3cccs3)no2)c1 was read as G9a block -7%[59 µM], HP1b binding inh 29%, JMJD2A Tudor inh -25% and BAZ2B inh -11%.
